{"source": "PubChem BioAssay (NCI)", "note": "Compounds without any hit were thinned out: in the full panel of roughly 83,000, 20% have a hit.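 96-well plates, one dose, 48 hours. Percent growth reported; active if below 10.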 Active and inactive are the calls of the source."}
{"system": "SK-MEL-28 melanoma", "test": "NCI-60 one-dose screen, 48 h (100 = growth as untreated, 0 = no growth, -100 = all killed)", "details": "10 µM unless noted"}
{"smiles": "COc1cc(C2CC(C3C(=O)N(C)C(=O)N(C)C3=O)=NN2C=O)cc(OC)c1OC", "note": "(configuration not stated)", "growth": "108% (inactive)"}
{"smiles": "C=C1CCC2C3(C)COC(c4ccccc4)OC3CCC2(C)C1C/C=C1/C(=O)OCC1OC(C)=O", "note": "(configuration not stated)", "growth": "118% (inactive)"}
{"smiles": "Clc1ccc(C2=NN(c3ccc(Cl)cc3)C(c3cccc(Nc4ccnc5cc(Cl)ccc45)c3)C2)cc1", "note": "(configuration not stated)", "growth": "104% (inactive)"}
{"smiles": "CC(=O)N1N=C(c2ccc(Nc3nc(NCCO)nc(NCCO)n3)cc2)CC1c1ccc(Cl)cc1", "note": "(configuration not stated)", "growth": "104% (inactive)"}
{"smiles": "O=C(c1ccccc1)c1ccc(Oc2ccc([N+](=O)[O-])cc2[N+](=O)[O-])cc1", "growth": "101% (inactive)"}
{"smiles": "O=C(C(=O)N1CCOCC1)c1cn(CCCn2cc(C(=O)C(=O)N3CCOCC3)c3ccccc32)c2ccccc12", "growth": "110% (inactive)"}
{"smiles": "CC(C)CC1NC(=O)C(CCCN)NC(=O)C(C(C)C)NC(=O)C2CCCN2C(=O)C(Cc2ccccc2)NC(=O)C(CC(C)C)NC(=O)C(CCCN)NC(=O)C(C(C)C)NC(=O)C2CCCN2C(=O)C(Cc2ccccc2)NC1=O", "note": "(configuration not stated)", "growth": "-72.1% (active)"}
{"smiles": "Cc1csc(C#Cc2cncc(O)c2)n1", "growth": "111% (inactive)"}
{"smiles": "COc1cc(/C=C/C(=O)C(C(=O)/C=C/c2ccc(OC(=O)CCNC34CC5CC(CC(C5)C3)C4)c(OC)c2)C(=O)CCNC23CC4CC(CC(C4)C2)C3)ccc1OC(=O)CCNC12CC3CC(CC(C3)C1)C2", "note": "(configuration not stated)", "growth": "-8.59% (active)"}
{"smiles": "C/C=C(/C(=C/C)c1ccc(O)cc1)c1ccc(O)cc1", "growth": "52.4% (inactive)"}
{"smiles": "COc1cc(/C=C/C(=O)CC(=O)/C=C/c2ccc(OC(=O)CCNC34CC5CC(CC(C5)C3)C4)c(OC)c2)ccc1OC(=O)CCNC12CC3CC(CC(C3)C1)C2", "growth": "33.6% (inactive)"}
{"smiles": "Oc1c(Cl)cc(Cl)c(Cl)c1Cc1c(O)c(Cl)cc(Cl)c1Cl", "growth": "22.4% (inactive)"}
{"smiles": "COc1cc(C2CC(c3ccc(C)cc3)=NN2C=O)ccc1OCCN(C)C", "note": "(configuration not stated)", "growth": "107% (inactive)"}
{"smiles": "NS(=O)(=O)c1cc(C2(O)NC(=O)c3ccccc32)ccc1Cl", "note": "(configuration not stated)", "growth": "116% (inactive)"}
{"smiles": "CCn1cnc(C[C@H](NC(=O)[C@H](CCCCNC(=O)Nc2cc(C(F)(F)F)cc(C(F)(F)F)c2)NC(=O)Nc2cc(C(F)(F)F)cc(C(F)(F)F)c2)C(=O)OC)c1", "growth": "-99.5% [100 µM] (active)"}
{"smiles": "CS(=O)(=O)N1CCN(Cc2cc3nc(-c4cccc5[nH]ncc45)nc(N4CCOCC4)c3s2)CC1", "note": "(tested in a mixture with another compound)", "growth": "10.6% (inactive)"}
{"smiles": "CN(C)c1ccc(-c2nc3ncc(Br)cc3o2)cc1", "growth": "120% (inactive)"}
{"smiles": "COc1ccc(-c2cc(-c3nnc(SCC(=O)Nc4ccc(C(C)=O)cc4)n3-c3ccccc3)c3ccccc3n2)cc1OC", "growth": "113% (inactive)"}
{"smiles": "Nc1nc(NC2CC2)c2ncn(C3C=CC(CO)C3)c2n1", "note": "(configuration not stated)", "growth": "118% (inactive)"}
{"smiles": "C[C@]12CCC(=O)C=C1CC[C@H]1[C@@H]3C[C@@H](O)[C@](O)(C(=O)CO)[C@@]3(C)C[C@H](O)[C@@]12F", "growth": "107% (inactive)"}
{"smiles": "NS(=O)(=O)c1cc2c(cc1Cl)NC=NS2(=O)=O", "growth": "108% (inactive)"}
{"smiles": "COc1cnc2c(c1)C(=O)c1c-2n(CCCn2ccnc2)c(=O)c2cc(F)ccc12", "growth": "-62.5% (active)"}
{"smiles": "NC(=O)c1cc(Br)cc(Br)c1NS(=O)(=O)c1ccccc1", "growth": "110% (inactive)"}
{"smiles": "CN(C)c1ccc(-n2nc3ccccc3n2)cc1", "growth": "126% (inactive)"}
{"smiles": "CC1CN(C2CCCCC2)C(=O)NC1=O", "note": "(configuration not stated)", "growth": "116% (inactive)"}
{"smiles": "O=C1C=CC(=O)N1c1ccccc1N1C(=O)C=CC1=O", "growth": "114% (inactive)"}
{"smiles": "Cc1n(Cc2ccc3ccccc3c2)c2ccccc2[n+]1Cc1ccc2ccccc2c1", "growth": "-58% (active)"}
{"smiles": "C[C@H]1O[C@@H](O[C@H]2[C@@H](O)C[C@H](O[C@H]3[C@@H](O)C[C@H](O[C@H]4CC[C@]5(C)C6C[C@@H](O)[C@]7(C)[C@@H](C8=CC(=O)OC8)CC[C@]7(O)C6CC[C@@H]5C4)O[C@@H]3C)O[C@@H]2C)C[C@H](O)[C@@H]1O", "note": "(some centres not stated)", "growth": "-56.3% (active)"}
{"smiles": "O=C(CNc1ccc2c(c1)C(=O)c1ccccc1C2=O)Nc1ccc2c(c1)C(=O)c1ccccc1C2=O", "growth": "-75.1% (active)"}
{"smiles": "Cc1sc2nc(N3CCCCC3)[nH]c(=O)c2c1C", "growth": "103% (inactive)"}
{"smiles": "NC(=NCCCCCCN=C(N)/N=C(\\N)Nc1ccc(Cl)cc1)/N=C(\\N)Nc1ccc(Cl)cc1", "growth": "32.8% (inactive)"}
{"smiles": "COc1cc(NC(=O)NCc2ccco2)ccc1-c1ccc(NC(=O)NCc2ccco2)cc1OC", "growth": "79.8% (inactive)"}
